{
  "source": "PubChem BioAssay AID1508600",
  "about": "(Functional Genomics Laboratory (NCATS/FGL), 2020)",
  "note": "About 3,700 (7%) of roughly 53,000 sequences were called active. The full list was thinned out, with actives kept by preference. A number with no mark means an inactive call.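 The calls were made as follows: active = gene knockdowns whose robust z-score for IL-1 alpha signal is at least 2 or at most -2, so actives lie on both sides; inactive = the rest.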",
  "data": [
    {"assay": "Components of the Cytosolic LPS Sensing Pathway: Gene Identification via Genome-wide siRNA Screen;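 also: robust z of the log signal after scaling to non-targeting control siRNA wells of the plate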", "details": "RAW264.7 macrophages, IL-1a HTRF, actives lie on both sides, screened at 100 nM (by protocol), cells primed 5 h with Pam3CSK4 first", "method_in_brief": "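Cells (RAW264.7, 1×10^4 per well) were transfected with siRNA at 100 nM and cultured 48h at 37 degrees C. Pam3CSK4 was added for 5 hours; LipidA transfection followed for 24 hour. IL-1a was then measured by HTRF.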", "values": [
      {"sequence": "CCUUUUCCAUGCCUACUCCTT against Bag3", "z-score": 0.339},
      {"sequence": "GGACCUAAACAACGUGUUGTT against Klf2", "z-score": "2.74 (active)"},
      {"sequence": "GGGUAGAAUGACUUUGGCCTT against Cldn2", "z-score": 1.19},
      {"sequence": "GCACGGUCAAGUUUUGAUUTT against Prkaa2", "z-score": -0.792},
      {"sequence": "CGUUUGACCAAAACAGAAUTT against Fbxw10", "z-score": 0.709},
      {"sequence": "GGACUGUUUGGAUUGCAUATT against Dock7", "z-score": 0.891},
      {"sequence": "CGUUGCUGACUGCUAUGAATT against Tmprss13", "z-score": -1.22},
      {"sequence": "CCAAUGGAACAUUAAGUGATT against Psma1", "z-score": -0.485},
      {"sequence": "CGACUUUUCUCAUUAUGAGTT against Ythdf1", "z-score": "-2.58 (active)"},
      {"sequence": "CGCAAACAAACCUUAACAGTT against Maneal", "z-score": "2.21 (active)"},
      {"sequence": "GCCAGUGCAUGAAAGAUAUTT against Kansl1l", "z-score": -0.772},
      {"sequence": "GGACAGCUACCUCAUCCAUTT against Lpcat3", "z-score": "2.08 (active)"},
      {"sequence": "GGUACCACCAUGCUAUGGUTT against Krtap19-9b", "z-score": 0.646},
      {"sequence": "CCUACCUAUUUAUCAAAGATT against Sgms1", "z-score": 0.977},
      {"sequence": "GGGAAAAGCACGUUCUUGCTT against Arl10", "z-score": 0.34},
      {"sequence": "GGGCAAAACACUGUCUUUCTT against Tlr5", "z-score": 1.87},
      {"sequence": "GGUCAAUAUUCUUAUGUCCTT against S1pr3", "z-score": 0.245},
      {"sequence": "GGGACAAGGACUUUAAAAATT against Scamp2", "z-score": 0.566},
      {"sequence": "CCAAGUAAGGACUAUAGAGTT against Gpatch2", "z-score": -1.02},
      {"sequence": "GCAGUAACCUUCUAACAAATT against Foxn2", "z-score": -0.367},
      {"sequence": "GGACAUGAAAGUUGACCUGTT against Mrps31", "z-score": 0.465},
      {"sequence": "GCCUCCUACUGGUUCCAAATT against Commd7", "z-score": "2.05 (active)"},
      {"sequence": "GGAAUUUUCUACAUGUGUGTT against Lim2", "z-score": "-2.12 (active)"},
      {"sequence": "GGCUGUCAUCCAAGAACUUTT against Mtcp1", "z-score": 0.176},
      {"sequence": "GCUGGAUGUGAAAAGAGCGTT against Aktip", "z-score": -0.00618},
      {"sequence": "GGAGCAUUUUCCAGUUGAGTT against Mrps35", "z-score": "2.41 (active)"},
      {"sequence": "CGCAGAGAGUAGAAAAUUGTT against Pdia5", "z-score": -0.428},
      {"sequence": "GGAUUCAAAGCUUCCUUUATT against Eras", "z-score": 0.115},
      {"sequence": "GGCUUCAGCAAAGACAAUGTT against Ache", "z-score": -1.07},
      {"sequence": "GCUGCCGUUUAAAUAUAUGTT against D10Wsu102e", "z-score": 0.31},
      {"sequence": "GGAACUUGGAAUUUAGUUGTT against Pla2g4b", "z-score": 1.43},
      {"sequence": "CCAAAUCCGGGAAAAAGAGTT against Armcx5", "z-score": -0.459},
      {"sequence": "GGUUUGUUUUUGUUCGUUUTT against Cytip", "z-score": -0.067},
      {"sequence": "GCUAAAAGGUAAGUACUUCTT against Lncpint", "z-score": 0.981},
      {"sequence": "GGCAAACAUUUCAAAUACATT against Tgm4", "z-score": "2.12 (active)"},
      {"sequence": "CCACCUGAAUCAUUACUCATT against Rdh19", "z-score": "-3.29 (active)"},
      {"sequence": "GGUAAUUGAGCUGAGUUCUTT against Rad54l2", "z-score": 0.479},
      {"sequence": "GGUAUUUUGACCGAAUCAATT against Add3", "z-score": -0.294},
      {"sequence": "CCCUCUACACUAUACCACATT against Olfr347", "z-score": -0.498},
      {"sequence": "GGCUCAGUGAAGGCAAGUUTT against Hspb2", "z-score": "2.56 (active)"},
      {"sequence": "GCGUGCUGUGUAAGAGUGUTT against Gja4", "z-score": "-2.5 (active)"},
      {"sequence": "GGAACAUUCUCUCCUUAUGTT against Ctps", "z-score": -0.168},
      {"sequence": "GGGCUAGAGGAAAACGAAATT against Crot", "z-score": 1.64},
      {"sequence": "GGAAACGAGUUGGAGACAATT against Gtpbp1", "z-score": -1.03},
      {"sequence": "GGCCAAUGCCCUUUUUUGATT against Spem2", "z-score": 0.427},
      {"sequence": "GCAAUGUUCUCCGUAAACATT against Acss2", "z-score": 1.15},
      {"sequence": "GGGCCUAUGUGCUUUAUAUTT against Usp8", "z-score": -0.0584},
      {"sequence": "CCUGAACGUGAGUGGAGAATT against Man1c1", "z-score": -0.8},
      {"sequence": "GGCCCUCCCAAAUCAUUUGTT against Slc30a6", "z-score": 0.188},
      {"sequence": "CCAAAUUCAUUCUAGCUCGTT against Klf6", "z-score": -0.597},
      {"sequence": "GGCCUUCACUGAUGAAUGUTT against Pramel32", "z-score": "-2.21 (active)"},
      {"sequence": "CCCAGCUUUUCAACUUGCUTT against Tmc4", "z-score": -1.19},
      {"sequence": "CCCUCAGGACACGUUUUAGTT against Wdsub1", "z-score": "-2.14 (active)"},
      {"sequence": "GCUAAUCGGAUGCUGAAGCTT against Psmb7", "z-score": 0.71},
      {"sequence": "GGCUGUUGAACUUAAUCCCTT against Tomm70a", "z-score": "-2.25 (active)"},
      {"sequence": "GGAGAGUCAAGUCUUUUCUTT against Dnal4", "z-score": 0.0546},
      {"sequence": "GGUUCCAACAAUUGUAAAGTT against Chl1", "z-score": -0.00378},
      {"sequence": "GGGCAUAUGAGAUUUAUUATT against Trappc2", "z-score": -0.423},
      {"sequence": "GGCAAAUUCUGGAUCUGCUTT against Marf1", "z-score": -0.267},
      {"sequence": "GGUUCAACACGAUGUUCGATT against Nr1i2", "z-score": 0.162},
      {"sequence": "GGACUAUUUGGAAACCUCCTT against Olfr1366", "z-score": -0.304},
      {"sequence": "CCACCAUUUACUGAGUUUATT against Scn2b", "z-score": -0.324},
      {"sequence": "CCAUUUAAGUGUGUGUUAATT against Rbmx", "z-score": 0.475},
      {"sequence": "CCCAAGCAAUUACAGUACUTT against Olfr263", "z-score": -0.543},
      {"sequence": "GGAAAGCUAAGGCUGUACUTT against Dnal1", "z-score": -0.103},
      {"sequence": "GGAAAAAAAGGUAGCUGGATT against Tspyl4", "z-score": "2.82 (active)"},
      {"sequence": "GGACUUCUAAAAAUCUCUGTT against Gabrb2", "z-score": 0.746},
      {"sequence": "GGAAGUAUUGACGAGUGGGTT against Orai3", "z-score": 0.0813},
      {"sequence": "GGCAUAGGACUAGAAGCAGTT against Rsrc2", "z-score": -1.54},
      {"sequence": "GCAGUUGCGUUCUAUUGAATT against Ccdc86", "z-score": 0.179},
      {"sequence": "GGGUAUUCAUGAUGUCUUUTT against Kctd6", "z-score": 1.39},
      {"sequence": "CCAAGUGCUAAACAAGACATT against Spata31", "z-score": 1.06},
      {"sequence": "GCCGCUGCACUACAAUUUGTT against Trhde", "z-score": 0.717},
      {"sequence": "GGGCACCUUAUACCAUAGATT against Bfar", "z-score": 0.345},
      {"sequence": "GGAUAGCAUGCUUCCUGAGTT against Rhbdf2", "z-score": "-2.19 (active)"},
      {"sequence": "GGAUGUUAUUCGCCACGCGTT against Zfp335", "z-score": -0.134},
      {"sequence": "GGGCUAAAGCCUUCAACACTT against Olfr923", "z-score": 0.315},
      {"sequence": "CCUAAGCUUAGAUCAACAUTT against Dhx36", "z-score": -0.735},
      {"sequence": "GGUAACAAUCACCAUAUUCTT against 1700029F12Rik", "z-score": -1.94},
      {"sequence": "GGAAAGCACAUCCUCUUUGTT against Gpx6", "z-score": 1.02},
      {"sequence": "GGAGCUUGACAUUAAGGACTT against Erc2", "z-score": 0.809},
      {"sequence": "GGUGUCAGAAGCAGUGUAUTT against Treml1", "z-score": 0.459},
      {"sequence": "GCACUACAGACACUUUUAGTT against Gm5533", "z-score": "-2.12 (active)"},
      {"sequence": "GGACAAAUUUGCAUAGAUUTT against Rab10os", "z-score": "2.93 (active)"},
      {"sequence": "CCUGUUUCUGACCUAAUACTT against Syn1", "z-score": -0.088},
      {"sequence": "CCUAGAUUAAAUACUCGGATT against Saxo2", "z-score": 1.45},
      {"sequence": "GGAAGAAGAAAGAUUCAAATT against Bcan", "z-score": -0.862},
      {"sequence": "GGUGAAGAAGAGUCUCAAATT against Mrnip", "z-score": 1.6},
      {"sequence": "CCCAUGCUUGGAAUAAUUATT against Man1a", "z-score": 0.00246},
      {"sequence": "CCCAAUUCCUUAACUAUUATT against Cd209a", "z-score": 1.02},
      {"sequence": "CCGAACCUUCAGCUACACATT against Keap1", "z-score": 0.0133},
      {"sequence": "GCACCUGGUGAAUUUUACCTT against Tmem106c", "z-score": -0.85},
      {"sequence": "CCUUCGUAGUCUUGAUGUGTT against Olfr1179", "z-score": -0.104},
      {"sequence": "CCUUGCAGCAUCAGGACUUTT against Ascl2", "z-score": "4.06 (active)"},
      {"sequence": "GGAGGUUACAAUCCAUGAGTT against Anapc1", "z-score": -0.951},
      {"sequence": "GCCUGAAUUCCACUACUCGTT against Def8", "z-score": 0.551},
      {"sequence": "GGAGAUUUACUCACAGUUCTT against Kcnip4", "z-score": 1.26},
      {"sequence": "GGAGAAAAAUCCUACCGACTT against Zmym5", "z-score": 0.56},
      {"sequence": "GCCAAUGGUCACGAACCUATT against Senp5", "z-score": -0.217},
      {"sequence": "GCUCUCACAGGAUAAGGCUTT against Cryga", "z-score": -0.126},
      {"sequence": "AAGGAAGUCUGUCCAAGGUTT against Olfr192", "z-score": -0.284},
      {"sequence": "GGGAAGCUUUACUUUUUAATT against Mapk4", "z-score": "2.05 (active)"},
      {"sequence": "CCUCUACUCAAGUUUACUUTT against Casq2", "z-score": 0.417},
      {"sequence": "GGACAGGUGUCGAUCAAACTT against Zfp280c", "z-score": 0.0987},
      {"sequence": "GUAGUUGUUCUGAGAAAUCTT against Krtap19-2", "z-score": -0.49},
      {"sequence": "GGCUAUGUAGAUGGUUUUGTT against B830017H08Rik", "z-score": "2.65 (active)"},
      {"sequence": "GGAUUUGUUCAAAUAACAGTT against Lsm14a", "z-score": -0.664},
      {"sequence": "GGUUUCCAUGGUAACGUGGTT against Tns1", "z-score": "2.24 (active)"}
    ]}
  ]
}
